Source: the supplement of paper PMC13380429

Test system: Vero E6 infected with SARS-CoV-2
Assay: inhibition of SARS-CoV-2 cytopathic effect; higher = more antiviral protection, active = above 15
Conditions: 48 h

Measured: inhibition of SARS-CoV-2 cytopathic effect

CN1C(=O)N[C@H](Cc2c[nH]c3c(Cl)cccc23)C1=O [necrostatin-2]
inactive: 1 nM -3.13% | 8.33 nM -7.04% | 100 nM -6.01% | 833.33 nM -0.96% | 10000 nM -5.96%

C#CCOC(=O)C1=CCCN(C)C1 [arecaidine-propargyl-ester]
inactive: 1 nM -3.75% | 8.33 nM 0.55% | 100 nM -0.74% | 833.33 nM -1.69% | 10000 nM 2.67%

CCOP(=S)(OCC)Oc1ccc2c(C)c(Cl)c(=O)oc2c1 [coumophos]
inactive: 1 nM -3.33% | 8.33 nM 0.82% | 100 nM 0.18% | 833.33 nM -2.21% | 10000 nM -0.05%

C[C@]12C[C@H](O)[C@H]3[C@@H](CCC4=CC(=O)CC[C@@]43C)[C@@H]1CC[C@@H]2C(=O)CO [corticosterone]
inactive: 1 nM -1.19% | 8.33 nM -0.88% | 100 nM 0.56% | 833.33 nM -0.38% | 10000 nM 0.43%

c1cc2c(cc1C1CCCCC1)c1c3n2CCNC3CCC1 (stereo not given) [tetrindole]
active: 10000 nM 20.8%
inactive: 1 nM 1.68% | 8.33 nM 1.55% | 100 nM -2.86% | 833.33 nM -1.8%

CC(C)(C)NCC(O)c1ccccc1Cl (stereo not given) [tulobuterol]
inactive: 1 nM 2.01% | 8.33 nM 1.33% | 100 nM -0.63% | 833.33 nM -10.6% | 10000 nM 2%

CN1CCc2c(c3ccccc3n2Cc2ccccc2)C1 [mebhydrolin]
inactive: 1 nM -0.15% | 8.33 nM 2.44% | 100 nM 1.76% | 833.33 nM -0.47% | 10000 nM -1.08%

CC(=O)c1cc([N+](=O)[O-])c(Sc2ccc(F)cc2F)s1
inactive: 1 nM -0.55% | 8.33 nM 1.74% | 100 nM 0.23% | 833.33 nM -0.14%
active: 10000 nM 19.6%

Nc1nccc(-c2ccc3noc(-c4ccc(Cl)cc4)c3c2)n1 [PIM-1-Inhibitor-2]
inactive: 1 nM 0.72% | 8.33 nM -0.19% | 100 nM 3.66% | 833.33 nM 0.83% | 10000 nM 0.56%

O=C(Oc1ccc([N+](=O)[O-])cc1)N1CCC(C(O)(c2ccc3c(c2)OCO3)c2ccc3c(c2)OCO3)CC1
inactive: 1 nM 0.7% | 8.33 nM 6.75% | 100 nM 2.26% | 833.33 nM 1.03% | 10000 nM 1.62%

CCC(CC)Nc1nc(C)c(-c2ccc(OC(F)(F)F)cc2OC)nc1OC
inactive: 1 nM 1.38% | 8.33 nM 3.16% | 100 nM 1.61% | 833.33 nM 0.57% | 10000 nM -0.01%

CCCC(=O)Nc1ccc(OCC(O)CNC(C)C)c(C(C)=O)c1 (stereo not given) [acebutolol]
inactive: 1 nM 4.4% | 8.33 nM 2.88% | 100 nM 3.43% | 833.33 nM -2.09% | 10000 nM 3.92%

O=C(NCc1cccc(O)c1)Nc1nc(-c2ccncc2)cs1
inactive: 1 nM 1.7% | 8.33 nM 1.65% | 100 nM -1.57% | 833.33 nM -6.16% | 10000 nM -6.11%

C[C@@H](c1ccc2nccn2c1)n1nnc2ncc(-c3cnn(C)c3)nc21 [savolitinib]
inactive: 1 nM 0.39% | 8.33 nM -0.4% | 100 nM -0.3% | 833.33 nM 0.87% | 10000 nM 1.9%

O=C(O)CCCCC(=O)O [adipic-acid]
inactive: 1 nM -3.52% | 8.33 nM -3% | 100 nM -0.01% | 833.33 nM -2.5% | 10000 nM -1.83%

Cn1cnc(N)c2ncnc1-2 [3-methyladenine]
inactive: 1 nM -3.13% | 8.33 nM -1.71% | 100 nM -2.68% | 833.33 nM -0.52% | 10000 nM -1.76%

COc1ccc2cc3[n+](cc2c1OC)CCc1cc2c(cc1-3)OCO2 [berberine]
inactive: 1 nM -11.8% | 8.33 nM -10.1% | 100 nM -11% | 833.33 nM -3.86% | 10000 nM -3.62%

OC[C@@H](O)[C@@H](O)[C@@H](O)CO [ribitol]
inactive: 1 nM 2.52% | 8.33 nM 3.83% | 100 nM 1.9% | 833.33 nM 3.1% | 10000 nM 1.14%

CCC(CC)(NC(=O)C(C)C)C(=O)N[C@@H](CCCNC(=N)N)C(=O)NC1(C(=O)NC(c2ccc(F)cc2)c2ccc(F)cc2)CCCC1
inactive: 1 nM -0.92% | 8.33 nM -1.15% | 100 nM -1.6% | 833.33 nM 0.7% | 10000 nM -3.48%

O=C(O)[C@H]1O[C@@H](Oc2cc3oc(-c4ccccc4)cc(=O)c3c(O)c2O)[C@H](O)[C@@H](O)[C@@H]1O [baicalin]
inactive: 1 nM 2.44% | 8.33 nM -0.79% | 100 nM -1.89% | 833.33 nM -5.03% | 10000 nM 2.97%

CC(C)[C@](O)(c1ccc2cc(OC(F)F)c(OC(F)F)cc2c1)c1c[nH]nn1
inactive: 1 nM -0.91% | 8.33 nM 2.28% | 100 nM 2.85% | 833.33 nM 5.3% | 10000 nM 6.8%

CCCC(=O)Nc1ncnc2c1ncn2[C@@H]1O[C@@H]2COP(=O)(O)O[C@H]2[C@H]1OC(=O)CCC [bucladesine]
inactive: 1 nM -1.3% | 8.33 nM -3.37% | 100 nM -2.82% | 833.33 nM 0.58% | 10000 nM 1.04%

Cc1ccc(-n2sc(=O)n(Cc3ccc(F)cc3)c2=O)cc1
inactive: 1 nM 1.81% | 8.33 nM -0.78% | 100 nM 0.17% | 833.33 nM -0.22% | 10000 nM -3.39%

C[N+](C)(C)CCCCCNCC12CC3CC(CC(C3)C1)C2
inactive: 1 nM -4.72% | 8.33 nM -5.14% | 100 nM -6.53% | 833.33 nM -6.39% | 10000 nM -4.67%

Cc1cc(-n2c(=O)[nH]c(=O)n(C)c2=O)ccc1Oc1ccc(SC(F)(F)F)cc1 [toltrazuril]
inactive: 1 nM 1.91% | 8.33 nM -0.85% | 100 nM 1.02% | 833.33 nM -10.3% | 10000 nM -0.06%

O=C(O)COCCN1CCN(C(c2ccccc2)c2ccc(Cl)cc2)CC1 (stereo not given) [cetirizine]
inactive: 1 nM -1.03% | 8.33 nM 1.14% | 100 nM -0.08% | 833.33 nM 0.99% | 10000 nM -2.71%

CCC(O)(CC(N)=O)c1ccccc1 (stereo not given) [3-hydroxy-3-phenylpentanamide]
inactive: 1 nM 1.46% | 8.33 nM 0.49% | 100 nM -0.1% | 833.33 nM -10.4% | 10000 nM 0.22%

CC(/C=C1\SC(=S)N(CC(=O)O)C1=O)=C\c1ccccc1 [epalrestat]
inactive: 1 nM -1.25% | 8.33 nM -1.52% | 100 nM -1.17% | 833.33 nM 1.15% | 10000 nM -0.07%

CC(C)CCNc1ncccc1C(=O)N1CCN(Cc2ccccc2)CC1
inactive: 1 nM 0.16% | 8.33 nM 0.21% | 100 nM 1.38% | 833.33 nM 0.33% | 10000 nM -0.35%

CN(C(=O)CN1C(=O)COc2cc(Cl)c(Cl)cc21)[C@@H](CN1CCCC1)c1ccc(-c2cccc(C(N)=O)c2)cc1
inactive: 1 nM -0.51% | 8.33 nM 1.04% | 100 nM 3.9% | 833.33 nM 1.88% | 10000 nM 5.93%

O=C(O)C(O)Cc1ccc(O)c(O)c1 (stereo not given) [sodium-danshensu]
inactive: 1 nM 1.07% | 8.33 nM -0.48% | 100 nM 2.17% | 833.33 nM -0.61% | 10000 nM -1.7%

Cc1ccccc1C(OCCN(C)C)c1ccccc1 (stereo not given) [orphenadrine]
inactive: 1 nM 0.59% | 8.33 nM 0.5% | 100 nM -0.66% | 833.33 nM 1.65% | 10000 nM -0.73%

CC1(C)Oc2ccc(C#N)cc2[C@@H](N2CCCC2=O)[C@@H]1O [levcromakalim]
inactive: 1 nM 0.65% | 8.33 nM 1.1% | 100 nM 0.31% | 833.33 nM 1.22% | 10000 nM 2.06%

CSCC1CN(/N=C/c2ccc([N+](=O)[O-])o2)C(=O)O1 (stereo not given) [inimur]
inactive: 1 nM -1.14% | 8.33 nM -0.35% | 100 nM 2.9% | 833.33 nM 1.93% | 10000 nM 0.52%

Cc1nnc(C(C)C)n1C1C[C@H]2CC[C@@H](C1)N2CC[C@H](NC(=O)C1CCC(F)(F)CC1)c1ccccc1 (stereo in doubt) [maraviroc]
inactive: 1 nM -2.38% | 8.33 nM -1.45% | 100 nM 1.77% | 833.33 nM -0.21% | 10000 nM 2.92%

CC12CCC(CC1=O)C2(C)C (stereo not drawn) [camphor-(+)]
inactive: 1 nM 1.23% | 8.33 nM 0.085% | 100 nM -0.16% | 833.33 nM 1.82% | 10000 nM -0.53%

O=C(O)Cc1ccccc1Nc1c(Cl)cccc1Cl [diclofenac]
inactive: 1 nM 1.25% | 8.33 nM 0.03% | 100 nM 0.38% | 833.33 nM -0.74% | 10000 nM 0.2%

CCN(CC)C(=O)c1ccc(C2=CC3(CCNCC3)Oc3cccc(O)c32)cc1
inactive: 1 nM -0.93% | 8.33 nM -0.47% | 100 nM -4.19% | 833.33 nM -2.26% | 10000 nM -2.32%

C=C1C(=O)O[C@@H]2[C@H]3O[C@]3(C)CC/C=C(\C)CC[C@@H]12 [parthenolide-(alternate-stereo)]
active: 10000 nM 23.8%
inactive: 1 nM 0.91% | 8.33 nM -1.19% | 100 nM -2.99% | 833.33 nM 2.8%

CN1CCN(c2c(F)cc3c(=O)c(C(=O)O)cn(CCF)c3c2F)CC1 [fleroxacin]
inactive: 1 nM -1.94% | 8.33 nM -0.15% | 100 nM 1.24% | 833.33 nM 0.81% | 10000 nM -1.08%
